Results published in the supplement of paper PMC11577813, “Eurasian spruce bark beetle detects lanierone using a highly expressed specialist odorant receptor, present in several functional sensillum types” (BMC Biology, 2024).
± gives the standard deviation of the averaged measurements.

System: ipsdienol A-neuron OSN class
Experiment: net action potential response of A-neuron (blank-subtracted) (spikes/s (Hz)); higher = stronger excitation
Settings: 10 µg on filter paper; neuron: A neuron (large spike amplitude)
Protocol: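 Single sensillum recordings from antennal olfactory sensilla of live adult Ips typographus. Each compound was 10 µg in paraffin oil on filter paper, delivered as a 0.5 s puff. Net response = spikes in the first 0.5 s of response minus the 0.5 s pre-stimulus count, doubled to give Hz, with blank response subtracted. Values are for the large-spike A-neuron class of each of seven sensillum types that co-house the lanierone B-neuron; N = 1-4 sensilla, averaged.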

Row | Structure (SMILES) | net action potential response
1 | CC1=CCC(=C(C)C)CC1 [Terpinolene] | 1.33 ± 1.1
2 | c1ccc2c(c1)CCO2 [2,3-Dihydrobenzofuran] | 4 ± 7.2
3 | CC1(C)C2CC=C(CO)C1C2 (racemic) [(±)-Myrtenol] | 0.667 ± 3.1
4 | COc1ccc(C)cc1 [4-Methyl anisole] | 4 ± 2
5 | COc1ccccc1 [Anisole] | 2.67 ± 1.1
6 | CCC/C=C/C=O [(E)-hex-2-enal] | -0.667 ± 1.1
7 | C=C1CCC2CC1C2(C)C (stereo not drawn) [(-)-β-Pinene] | 2.67 ± 1.1
8 | CCCCCC(O)CC (racemic) [(±)-3-Octanol] | -0.667 ± 5
9 | CC1=CCC2CC1C2(C)C (stereo not drawn) [(-)-α-Pinene] | 1.33 ± 2.3
10 | CC/C=C\CCO | 0 ± 2
11 | CC1=CCC2C(C1)C2(C)C (single isomer, unassigned; (+)) [(+)-3-Carene] | 2.67 ± 5.8
12 | C[C@@H]1C(=O)C[C@H]2C[C@@H]1C2(C)C [(+)-Isopinocamphone] | 0 ± 5.3
13 | CC/C=C/CCO | 0.667 ± 3.1
14 | CCc1ccc(O)c(OC)c1 [4-Ethylguaiacol] | 0 ± 8
15 | CC12CCC(CC1)C(C)(C)O2 [1,8-Cineole] | 0 ± 5.3
16 | CC(C)CCO [3-Methyl-1-butanol] | 0.667 ± 4.2
17 | C[C@H]1C(=O)C[C@H]2C[C@@H]1C2(C)C [(-)-Pinocamphone] | -2.67 ± 1.1
18 | CC(=O)OC/C=C(\C)CCC=C(C)C [Geranyl acetate] | 2
19 | CCC1CCC2(CCCO2)O1 (racemic) [(±)-Chalcogran] | 1.33 ± 2.3
20 | C=C1CCC2(C(C)C)CC12 (racemic) [(±)-Sabinene] | 3.33 ± 2.3

Row | Structure (SMILES) | net action potential response
21 | C=C(C)[C@@H]1CC=C(C)CC1 [(-)-Limonene] | 5.33 ± 1.1
22 | CC1=CCC2CC1C2(C)C (stereo not drawn) [(+)-α-Pinene] | 2.67 ± 1.1
23 | C=C1[C@@H]2CC[C@@H](C2)C1(C)C (racemic) [(±)-Camphene] | 0 ± 2
24 | CCC/C=C/CO | -1.33 ± 1.1
25 | CC1=CC(=O)[C@@H]2C[C@H]1C2(C)C [(-)-Verbenone] | 2 ± 2
26 | C=CC(=C)CCC=C(C)C [Myrcene] | -2 ± 3.5
27 | C=CC(=C)CC(O)C=C(C)C (racemic) [(±)-Ipsdienol] | 116 ± 12
28 | C=CC(C)(C)O [2-Methyl-3-buten-2-ol] | 0 ± 4
29 | C=Cc1ccc(OC)cc1 [4-Vinyl anisole] | 2 ± 6
30 | C=CCc1ccc(OC)c(OC)c1 [Eugenol methyl ether] | 1.33 ± 1.1
31 | C=C(C)C1CC=C(C)C(=O)C1 (racemic) [(±)-Carvone] | 0 ± 3.5
32 | CC1=CC(C)(C)C=C(O)C1=O [Lanierone] | -3.33 ± 6.4
33 | CC(=O)c1ccccc1 [Acetophenone] | -4 ± 5.3
34 | CC(=O)OCCC(C)C [3-Methylbutyl acetate] | 0 ± 6.9
35 | COc1ccc(C)cc1OC [3,4-Dimethoxytoluene] | 0.667 ± 1.1
36 | CC[C@H]1O[C@]2(C)CCC[C@H]1O2 (racemic) [(±)-exo-Brevicomin] | -2.67 ± 5
37 | CCC/C=C\CO | 0.667 ± 3.1
38 | CCCCCCO [1-Hexanol] | -5.33 ± 5.8
39 | OCCc1ccccc1 [2-Phenylethanol] | -2.67 ± 3.1
40 | CC12CCC(CC1=O)C2(C)C (racemic) [(±)-Camphor] | -0.667 ± 5
